Our source for the binding signal values is paper PMC7862700, “An all-to-all approach to the identification of sequence-specific readers for epigenetic DNA modifications on cytosine”.

What all share (experiment): DAPPL (digital affinity profiling via proximity ligation, sequencing); 10 mM Tris-HCl pH 7.5, 50 mM NaCl, 1 mM DTT, 4% glycerol, room temperature, 30 min; GST-TFs on glutathione beads, 16-mer random dsDNA library, 0.1% formaldehyde crosslink after washing; high values mean tight binding
Conditions in all cases: protein: recombinant; tags: N-terminal GST; dsDNA, one strand shown

The target in one test is T1, FLI1 (Homo sapiens, UniProt Q01543 1-452).
T1 sequence: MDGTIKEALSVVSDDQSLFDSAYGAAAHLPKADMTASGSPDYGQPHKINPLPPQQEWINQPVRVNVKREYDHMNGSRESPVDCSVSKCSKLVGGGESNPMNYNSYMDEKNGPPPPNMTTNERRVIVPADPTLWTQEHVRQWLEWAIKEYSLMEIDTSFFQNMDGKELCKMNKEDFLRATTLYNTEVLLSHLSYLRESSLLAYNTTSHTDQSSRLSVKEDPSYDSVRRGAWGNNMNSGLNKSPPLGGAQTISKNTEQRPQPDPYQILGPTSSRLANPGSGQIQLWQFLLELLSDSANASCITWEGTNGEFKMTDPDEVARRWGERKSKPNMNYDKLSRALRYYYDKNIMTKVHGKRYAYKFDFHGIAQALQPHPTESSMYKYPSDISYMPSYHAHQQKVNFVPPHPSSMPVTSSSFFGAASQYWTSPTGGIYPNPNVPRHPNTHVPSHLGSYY
In a few lines:
(§1)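 Each value of binding signal is a hexamer's read frequency for a factor divided by the same hexamer's frequency in the tag-only sample. Barcoded, bead-captured GST fusions of human transcription factors made in yeast were pooled with that sample and incubated with 200 nmole of a random double-stranded 16-mer DNA library in Tris/NaCl/DTT/glycerol buffer at room temperature for 30 min. Washing, 0.1% formaldehyde crosslinking, proximity ligation, PCR and Illumina NextSeq500 sequencing followed.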

The next test has as its target T2, ELK1 (Homo sapiens, UniProt P19419 1-428).
T2 sequence: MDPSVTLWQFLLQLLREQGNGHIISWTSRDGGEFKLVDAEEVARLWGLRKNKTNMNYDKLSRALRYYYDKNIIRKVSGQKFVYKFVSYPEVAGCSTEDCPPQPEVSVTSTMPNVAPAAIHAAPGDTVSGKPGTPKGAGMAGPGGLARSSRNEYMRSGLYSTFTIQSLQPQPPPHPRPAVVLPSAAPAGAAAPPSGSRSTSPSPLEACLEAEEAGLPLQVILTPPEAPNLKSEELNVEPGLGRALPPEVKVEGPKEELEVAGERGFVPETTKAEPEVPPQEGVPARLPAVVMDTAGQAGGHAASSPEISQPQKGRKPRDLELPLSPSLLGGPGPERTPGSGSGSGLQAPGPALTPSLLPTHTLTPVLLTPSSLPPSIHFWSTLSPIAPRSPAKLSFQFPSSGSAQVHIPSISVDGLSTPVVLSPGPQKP
In a few lines:
as §1

The target in a further test is T3, GABPA (Homo sapiens, UniProt Q06546 1-454).
T3 sequence: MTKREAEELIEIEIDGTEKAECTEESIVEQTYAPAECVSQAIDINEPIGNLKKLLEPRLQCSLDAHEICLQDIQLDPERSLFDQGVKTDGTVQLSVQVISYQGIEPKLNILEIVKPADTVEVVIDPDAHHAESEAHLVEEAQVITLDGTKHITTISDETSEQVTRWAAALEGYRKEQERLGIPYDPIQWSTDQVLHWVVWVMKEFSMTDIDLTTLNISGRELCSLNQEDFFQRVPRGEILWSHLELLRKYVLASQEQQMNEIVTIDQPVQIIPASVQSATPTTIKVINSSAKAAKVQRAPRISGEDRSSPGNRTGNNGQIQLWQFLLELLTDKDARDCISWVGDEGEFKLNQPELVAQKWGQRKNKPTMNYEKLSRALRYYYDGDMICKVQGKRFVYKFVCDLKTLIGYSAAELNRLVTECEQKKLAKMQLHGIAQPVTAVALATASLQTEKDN
An outline of the steps:
as §1

Another test concerns the target T4, ERG (Homo sapiens, UniProt P11308 1-479).
T4 sequence: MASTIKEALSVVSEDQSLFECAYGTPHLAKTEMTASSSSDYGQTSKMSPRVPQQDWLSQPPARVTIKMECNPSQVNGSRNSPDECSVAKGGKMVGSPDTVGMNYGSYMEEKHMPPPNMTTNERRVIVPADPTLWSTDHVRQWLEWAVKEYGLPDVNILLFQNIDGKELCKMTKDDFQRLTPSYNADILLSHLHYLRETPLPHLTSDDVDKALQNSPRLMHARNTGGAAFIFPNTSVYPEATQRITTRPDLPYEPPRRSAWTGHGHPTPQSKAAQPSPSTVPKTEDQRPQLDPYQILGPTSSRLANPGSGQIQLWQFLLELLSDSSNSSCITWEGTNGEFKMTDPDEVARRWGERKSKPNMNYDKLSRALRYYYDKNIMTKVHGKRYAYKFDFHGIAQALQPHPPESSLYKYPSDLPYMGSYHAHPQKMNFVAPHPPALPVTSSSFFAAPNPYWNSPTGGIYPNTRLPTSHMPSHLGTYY
An outline of the steps: as §1

The next test has as its target ELF1 (Homo sapiens, UniProt P32519 1-619). In a few lines: as §1
A further test deals with T5, EHF (Homo sapiens, UniProt Q9NZC4 1-300).
T5 sequence: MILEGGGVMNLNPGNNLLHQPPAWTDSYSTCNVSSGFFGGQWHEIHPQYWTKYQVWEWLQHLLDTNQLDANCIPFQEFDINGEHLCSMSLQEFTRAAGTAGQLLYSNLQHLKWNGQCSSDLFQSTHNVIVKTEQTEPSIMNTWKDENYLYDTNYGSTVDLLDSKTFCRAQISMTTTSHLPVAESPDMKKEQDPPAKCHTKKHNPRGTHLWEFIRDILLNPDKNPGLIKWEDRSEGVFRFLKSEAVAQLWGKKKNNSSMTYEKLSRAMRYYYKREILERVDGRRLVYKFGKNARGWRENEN
An outline of the steps:
as §1

For another test, the target named is SPI1 (Homo sapiens, UniProt P17947 1-270). An outline of the steps: as §1
The next test concerns the target SPIB (Homo sapiens, UniProt Q01892 1-262). An outline of the steps:
as §1

For another test, the target named is T6, ELK3 (Homo sapiens, UniProt P41970 1-407).
T6 sequence: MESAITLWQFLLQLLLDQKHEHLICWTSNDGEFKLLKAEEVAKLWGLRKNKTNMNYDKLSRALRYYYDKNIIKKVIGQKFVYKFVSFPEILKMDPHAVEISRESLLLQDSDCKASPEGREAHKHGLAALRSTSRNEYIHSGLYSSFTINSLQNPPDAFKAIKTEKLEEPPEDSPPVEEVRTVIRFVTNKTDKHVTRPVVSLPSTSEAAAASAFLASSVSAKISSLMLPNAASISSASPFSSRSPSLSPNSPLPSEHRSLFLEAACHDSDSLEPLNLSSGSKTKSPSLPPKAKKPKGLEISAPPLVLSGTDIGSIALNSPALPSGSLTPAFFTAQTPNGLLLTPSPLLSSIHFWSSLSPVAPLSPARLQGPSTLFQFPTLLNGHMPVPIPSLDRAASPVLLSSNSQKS
An outline of the steps:
as §1

In a further test the target is T7, FEV (Homo sapiens, UniProt Q99581 1-238).
T7 sequence: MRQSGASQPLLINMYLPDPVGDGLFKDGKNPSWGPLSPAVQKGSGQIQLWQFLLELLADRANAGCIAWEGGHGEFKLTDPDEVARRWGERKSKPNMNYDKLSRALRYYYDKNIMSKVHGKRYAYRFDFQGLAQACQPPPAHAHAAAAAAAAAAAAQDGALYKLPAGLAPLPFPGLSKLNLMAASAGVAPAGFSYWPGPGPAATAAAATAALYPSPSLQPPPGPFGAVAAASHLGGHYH
An outline of the steps:
as §1

Sequence of ELF1 (P32519 whole entry): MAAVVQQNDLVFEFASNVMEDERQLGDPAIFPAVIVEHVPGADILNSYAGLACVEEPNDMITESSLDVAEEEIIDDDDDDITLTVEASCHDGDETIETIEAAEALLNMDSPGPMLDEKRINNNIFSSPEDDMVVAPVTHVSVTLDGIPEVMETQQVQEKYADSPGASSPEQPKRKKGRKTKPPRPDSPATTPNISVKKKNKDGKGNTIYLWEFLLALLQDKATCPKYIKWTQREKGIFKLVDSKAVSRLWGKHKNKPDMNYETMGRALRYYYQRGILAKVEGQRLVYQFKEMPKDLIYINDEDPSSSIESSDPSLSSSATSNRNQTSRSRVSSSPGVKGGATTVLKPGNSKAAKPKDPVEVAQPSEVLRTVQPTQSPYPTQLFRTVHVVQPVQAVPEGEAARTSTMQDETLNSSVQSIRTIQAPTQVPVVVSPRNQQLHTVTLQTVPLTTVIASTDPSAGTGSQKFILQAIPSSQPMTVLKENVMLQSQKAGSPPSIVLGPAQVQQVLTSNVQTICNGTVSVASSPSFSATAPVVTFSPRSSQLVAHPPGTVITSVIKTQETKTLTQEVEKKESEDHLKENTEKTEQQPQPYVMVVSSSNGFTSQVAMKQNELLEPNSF
Sequence of SPIB (Q01892 whole entry): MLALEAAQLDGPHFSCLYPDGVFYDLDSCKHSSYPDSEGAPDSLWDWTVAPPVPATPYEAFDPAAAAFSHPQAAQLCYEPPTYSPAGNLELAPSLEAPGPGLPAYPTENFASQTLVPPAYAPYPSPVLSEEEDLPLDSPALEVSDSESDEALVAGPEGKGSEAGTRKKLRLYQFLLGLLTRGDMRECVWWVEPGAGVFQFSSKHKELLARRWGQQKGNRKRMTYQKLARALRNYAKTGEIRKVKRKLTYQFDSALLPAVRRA

For the sequence TTGACG, the binding signal in the test with FLI1 is 1.19 fold enrichment (6-mer frequency, TF over GST control); with ELK1 it was 1.16 fold enrichment (6-mer frequency, TF over GST control); in the test with GABPA, 1.08 fold enrichment (6-mer frequency, TF over GST control); in the test with ERG, 1.06 fold enrichment (6-mer frequency, TF over GST control); in the test with ELF1, 1.1 fold enrichment (6-mer frequency, TF over GST control); in the test with EHF, 1.2 fold enrichment (6-mer frequency, TF over GST control). The binding signal is 1.04 fold enrichment (6-mer frequency, TF over GST control) with SPI1; 1.11 fold enrichment (6-mer frequency, TF over GST control) with SPIB; 1.08 fold enrichment (6-mer frequency, TF over GST control) in the test with ELK3; 1.1 fold enrichment (6-mer frequency, TF over GST control) in the test with FEV.
